Several values for one entry are separate records, joined by “and”; a condition that tells them apart may be missing. Equal entries are not always repeated. About 83,000 compounds went through this panel and 20% of them were active in at least one assay; those are over-represented in the sample as a whole.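 Single-dose data. Exposure time 48 hours. Values below 10 considered active.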 Activity calls are given as the source filed them.
These compounds were tested on HL-60(TB) leukemia (assay: NCI-60 one-dose screen, 48 h (100 = growth as untreated, 0 = no growth, -100 = all killed)). Settings: 10 µM unless noted.

| Structure (SMILES) | growth |
| --- | --- |
| O=C(Nc1cccc(-n2ccc3c(NC(=O)c4ccccc4)nccc32)c1)c1cccc(C(F)(F)F)c1 | 0.531% (active) |
| O=C(CCCCCCSc1nc(-c2ccc(Cl)cc2)cc(-c2ccc(Cl)cc2)n1)NO | 9.99% (active) |
| CCN1CCOC1C(C)C (centres undefined) | 90% (inactive) |
| Cc1[nH]nc2c(=S)[nH]c(=O)[nH]c12 | 89.2% (inactive) |
| COC(=O)/C(CCC=C(C)C)=C1\[C@@H](OC(C)=O)C[C@@]2(C)[C@H]1C[C@@H](O)[C@H]1[C@@]3(C)CC[C@H](NCCCNCCCCNCCCN)[C@@H](C)[C@@H]3CC[C@@]12C | 37.2% (inactive) |
| O=C(N/N=C/c1cccnc1)c1ccccc1Nc1cccc(C(F)(F)F)c1 | 64.8% (inactive) |
| CCCCCCCCCCCCN1CCCC(C)C1 (centres undefined) | 55.6% (inactive) |
| CC(=O)OCC(=O)[C@@]1(O)[C@H](C)C[C@H]2[C@@H]3C=C(C)C4=Cc5c(cnn5-c5ccc(F)cc5)C[C@]4(C)[C@H]3[C@@H](O)C[C@@]21C | 16.3% (inactive) |
| COc1ccc(-c2nc(N/N=C/c3c[nH]c4ccccc34)nc(N3CCOCC3)c2C#N)cc1 | 47.9% (inactive) |
| O=C(CN1CCOCC1)N1CCOCC1 | 101% (inactive) and 109% (inactive) |
| CCOC(=O)c1sc2ncnc(Nc3ccc(NC(=O)Nc4ccc(Cl)cc4)cc3)c2c1C | 91.4% (inactive) |
| C=C1NC(=O)C(C(C)CC)NC(=O)C2CSCC(NC(=O)CCC(=O)O)C(=O)NC(Cc3ccccc3)C(=O)NC(C)C(=O)NC(CC(C)CC)C(=O)NC(C(=O)NC(Cc3ccccc3)C(=O)N3CCCC3C(=O)N2)C(C)OC(=O)C(CO)NC(=O)C(C(O)COC)N(C)C(=O)C(C(C)C)NC(=O)C(CC(C)CC)NC1=O (centres undefined) | -26.8% [6 µM] (active) |
| CC(C)(C)c1cc(-c2nc3ccc(N4CCN(S(C)(=O)=O)CC4)cc3[nH]2)cc(C(C)(C)C)c1O | 90.2% (inactive) |
| O=C(Nc1ccc(F)cc1F)c1cc(F)ccc1O | -25.4% (active) |
| O=C(C[n+]1cccc2cc(Cl)ccc21)c1ccc2c(c1)CCCC2 | -28.3% (active) |
| COc1cc2c(cc1OC)C(Cc1cc(OC)c(OC)cc1[N+](=O)[O-])=NCC2 | 63.1% (inactive) |
| COc1ccc(-c2nnc(COc3ccc(NC(=O)Nc4ccc(Cl)c(C(F)(F)F)c4)cc3F)o2)cc1 | -18.5% (active) |

| Structure (SMILES) | growth |
| --- | --- |
| O=C(NCCc1ccc(O)c(O)c1)C12CC3CC(CC(C3)C1)C2 | 57% (inactive) |
| COc1cc2nc(Cl)nc(NCCO)c2cc1OC | 104% (inactive) |
| O=c1c2ccccc2nc2n1Cc1nc3ccccc3c(=O)n1C2 | 100% (inactive) and -60.2% (active) |
| COc1ccc(-c2csc(NC(=O)CN3CCN(c4cc5c(cc4F)c(=O)c(C(=O)O)cn5C4CC4)CC3)n2)cc1 | -25% (active) |
| O=C(Nc1cccc(-n2ccc3c(NC(=O)c4ccccc4)nccc32)c1)c1ccc(Cl)c(C(F)(F)F)c1 | -32.3% (active) and 56.6% (inactive) |
| O=c1scc(-c2ccc(C(F)(F)F)cc2)s1 | 92.7% (inactive) |
| C=CC[N+]1(CCO)CCN=C1CCCCCCCCCCCCC (centres undefined) | -31.8% (active) |
| Cc1cccc2c1NC(=O)C2(c1ccc(O)cc1)c1ccc(O)cc1 | 83% (inactive) |
| CCN1CCN(CCC(=O)Nc2cccc(-n3cc(-c4ccncc4)c(-c4ccc(Cl)c(OC)c4)n3)c2)CC1 | -42.1% (active) |
| Cc1cccc(C)c1NC(=O)CSC(=S)N1CCCCC1 | 73.2% (inactive) |
| COc1cc(/C=C\c2cc(/C=C\c3ccc(O)c(OC)c3)n(C(=O)CNc3ccccc3OC)n2)ccc1O | 25.5% (inactive) |
| Nc1n[nH]c2cccc(C#Cc3cccc(NC(=O)c4cccc(C(F)(F)F)c4)c3)c12 | 9.22% (active) |
| c1ccc(-c2nc(N3CCOCC3)c3c4c(sc3n2)CCCCCC4)nc1 | 68.4% (inactive) |
| O=c1c2cc(F)ccc2sc2c(Nc3cccnc3)nc3ccccc3c12 | 88.5% (inactive) |
| COc1cccc(C2C3=C(COC3=O)N(CCO)c3cc(OC)ccc32)c1 (centres undefined) | -25.9% (active) |
| COc1cc(OC)cc(C2=C3CC[C@@H]4[C@H](CC[C@]5(C)C(=O)CC[C@@H]45)C3=CC3C(O)c4cccnc4N4C(=O)COC234)c1 (some centres undefined) | 98% (inactive) |
| COc1ccc(Cn2cc3c(c2-c2ccccc2)CCc2cncnc2-3)cc1 | 15.2% (inactive) |

Source: PubChem BioAssay (NCI)
